Legend:
Experiment in all cases: log2 ratio of Biotin-Ahx-Ub-VS probe labelling (fragment/DMSO); higher = less target engagement (more negative = stronger competition), active = hit call of the paper (q ≤ 0.05, log2 ratio ≤ -1)
Conditions in all cases: compound concentration: 200 uM; treatment time: 3 h
USP34 = USP34 (UniProt Q70CQ2)
Procedure, shortened: (§1)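 Global-median-normalised Spectronaut label-free quantities were compared by unpaired t-test, and values are average log2 ratios of fragment over vehicle. Only proteins with ≥2 unique peptides were used. HEK293T lysate (495 µg per sample) was treated in triplicate with fragment at 200 µM or vehicle for 3 h and then with Biotin-Ahx-Ub-VS at 0.5 µM final for 1 h. Labelled DUBs were then NeutrAvidin-enriched, digested with LysC and trypsin, and run by diaPASEF LC-MS/MS.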

USP36 = target: T1, USP36 (UniProt Q9P275)
T1 sequence (whole entry): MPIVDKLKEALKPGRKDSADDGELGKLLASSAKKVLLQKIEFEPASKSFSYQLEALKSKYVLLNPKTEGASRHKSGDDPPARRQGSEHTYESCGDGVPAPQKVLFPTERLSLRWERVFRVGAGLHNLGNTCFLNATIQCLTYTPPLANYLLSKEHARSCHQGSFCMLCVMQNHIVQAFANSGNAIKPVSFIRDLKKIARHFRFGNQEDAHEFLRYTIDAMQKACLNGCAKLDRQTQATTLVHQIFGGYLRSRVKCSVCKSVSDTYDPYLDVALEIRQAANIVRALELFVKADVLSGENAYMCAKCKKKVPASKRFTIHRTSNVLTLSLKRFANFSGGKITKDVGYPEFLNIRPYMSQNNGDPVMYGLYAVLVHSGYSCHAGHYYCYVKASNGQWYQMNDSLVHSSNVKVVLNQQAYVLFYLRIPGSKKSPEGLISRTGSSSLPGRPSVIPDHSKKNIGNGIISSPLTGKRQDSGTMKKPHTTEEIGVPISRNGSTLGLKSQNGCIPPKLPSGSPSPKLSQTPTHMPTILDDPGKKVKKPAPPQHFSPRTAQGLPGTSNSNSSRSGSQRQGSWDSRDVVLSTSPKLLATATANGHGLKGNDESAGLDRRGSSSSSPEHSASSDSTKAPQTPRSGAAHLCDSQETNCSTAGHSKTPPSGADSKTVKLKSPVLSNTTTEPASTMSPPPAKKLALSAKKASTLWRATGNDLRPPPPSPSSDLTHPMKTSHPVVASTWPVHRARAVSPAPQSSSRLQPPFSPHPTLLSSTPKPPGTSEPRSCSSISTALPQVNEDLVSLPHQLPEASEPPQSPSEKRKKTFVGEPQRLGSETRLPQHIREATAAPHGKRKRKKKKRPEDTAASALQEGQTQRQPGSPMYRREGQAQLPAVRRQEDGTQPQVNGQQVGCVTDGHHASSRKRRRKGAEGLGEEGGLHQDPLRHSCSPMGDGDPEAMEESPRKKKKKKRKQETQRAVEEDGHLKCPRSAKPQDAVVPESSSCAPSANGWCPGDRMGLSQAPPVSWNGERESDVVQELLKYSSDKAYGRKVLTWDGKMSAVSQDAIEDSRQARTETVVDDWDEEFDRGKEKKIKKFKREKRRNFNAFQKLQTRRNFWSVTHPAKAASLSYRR
Procedure, shortened: as §1

USP38 = target: T2, USP38 (UniProt Q8NB14)
T2 sequence (whole entry): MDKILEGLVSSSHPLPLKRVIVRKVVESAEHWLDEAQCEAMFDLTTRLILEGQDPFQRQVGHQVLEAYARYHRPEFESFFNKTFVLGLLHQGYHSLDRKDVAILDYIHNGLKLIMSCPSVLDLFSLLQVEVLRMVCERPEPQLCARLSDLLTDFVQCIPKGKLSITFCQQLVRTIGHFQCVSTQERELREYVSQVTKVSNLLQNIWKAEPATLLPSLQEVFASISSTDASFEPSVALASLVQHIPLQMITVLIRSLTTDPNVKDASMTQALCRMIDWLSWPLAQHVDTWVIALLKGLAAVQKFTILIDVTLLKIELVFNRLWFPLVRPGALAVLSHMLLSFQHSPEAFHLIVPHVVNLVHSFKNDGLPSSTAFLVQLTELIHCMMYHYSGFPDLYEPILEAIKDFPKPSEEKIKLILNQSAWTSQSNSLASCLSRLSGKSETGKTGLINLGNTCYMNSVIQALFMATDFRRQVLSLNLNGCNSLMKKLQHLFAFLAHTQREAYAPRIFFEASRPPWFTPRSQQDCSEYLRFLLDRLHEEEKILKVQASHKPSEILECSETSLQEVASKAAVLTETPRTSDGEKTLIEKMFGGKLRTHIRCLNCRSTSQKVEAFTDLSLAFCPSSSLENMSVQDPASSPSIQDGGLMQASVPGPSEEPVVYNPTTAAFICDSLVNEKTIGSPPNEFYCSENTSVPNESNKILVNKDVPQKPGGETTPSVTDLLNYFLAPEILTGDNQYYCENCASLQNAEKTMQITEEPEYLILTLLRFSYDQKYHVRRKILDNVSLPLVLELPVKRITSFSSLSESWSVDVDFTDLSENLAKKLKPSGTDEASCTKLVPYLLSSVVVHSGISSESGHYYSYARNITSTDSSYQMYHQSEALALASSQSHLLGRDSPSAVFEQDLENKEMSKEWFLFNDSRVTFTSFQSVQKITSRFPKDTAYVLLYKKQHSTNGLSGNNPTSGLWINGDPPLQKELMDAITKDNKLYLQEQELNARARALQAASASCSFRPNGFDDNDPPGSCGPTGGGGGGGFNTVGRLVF
Procedure, shortened: as §1

USP39 = target: T3, USP39 (UniProt Q53GS9)
T3 sequence (whole entry): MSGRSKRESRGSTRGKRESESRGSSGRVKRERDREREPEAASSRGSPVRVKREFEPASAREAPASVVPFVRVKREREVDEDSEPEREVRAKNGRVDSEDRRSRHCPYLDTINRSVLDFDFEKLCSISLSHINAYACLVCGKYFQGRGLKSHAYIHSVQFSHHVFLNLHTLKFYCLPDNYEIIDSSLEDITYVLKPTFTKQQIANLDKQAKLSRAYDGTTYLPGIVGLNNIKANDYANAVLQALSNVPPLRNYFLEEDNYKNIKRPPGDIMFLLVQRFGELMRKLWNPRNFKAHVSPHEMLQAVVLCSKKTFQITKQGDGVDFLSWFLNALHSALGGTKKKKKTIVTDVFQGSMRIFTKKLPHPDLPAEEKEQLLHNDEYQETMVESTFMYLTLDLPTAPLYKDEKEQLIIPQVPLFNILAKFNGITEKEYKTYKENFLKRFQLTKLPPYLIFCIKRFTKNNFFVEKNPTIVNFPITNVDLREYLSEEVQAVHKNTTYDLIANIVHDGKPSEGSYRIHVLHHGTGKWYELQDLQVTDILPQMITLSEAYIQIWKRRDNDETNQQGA
Procedure, shortened: as §1

USP4 = target: T4, USP4 (UniProt Q13107)
T4 sequence (whole entry): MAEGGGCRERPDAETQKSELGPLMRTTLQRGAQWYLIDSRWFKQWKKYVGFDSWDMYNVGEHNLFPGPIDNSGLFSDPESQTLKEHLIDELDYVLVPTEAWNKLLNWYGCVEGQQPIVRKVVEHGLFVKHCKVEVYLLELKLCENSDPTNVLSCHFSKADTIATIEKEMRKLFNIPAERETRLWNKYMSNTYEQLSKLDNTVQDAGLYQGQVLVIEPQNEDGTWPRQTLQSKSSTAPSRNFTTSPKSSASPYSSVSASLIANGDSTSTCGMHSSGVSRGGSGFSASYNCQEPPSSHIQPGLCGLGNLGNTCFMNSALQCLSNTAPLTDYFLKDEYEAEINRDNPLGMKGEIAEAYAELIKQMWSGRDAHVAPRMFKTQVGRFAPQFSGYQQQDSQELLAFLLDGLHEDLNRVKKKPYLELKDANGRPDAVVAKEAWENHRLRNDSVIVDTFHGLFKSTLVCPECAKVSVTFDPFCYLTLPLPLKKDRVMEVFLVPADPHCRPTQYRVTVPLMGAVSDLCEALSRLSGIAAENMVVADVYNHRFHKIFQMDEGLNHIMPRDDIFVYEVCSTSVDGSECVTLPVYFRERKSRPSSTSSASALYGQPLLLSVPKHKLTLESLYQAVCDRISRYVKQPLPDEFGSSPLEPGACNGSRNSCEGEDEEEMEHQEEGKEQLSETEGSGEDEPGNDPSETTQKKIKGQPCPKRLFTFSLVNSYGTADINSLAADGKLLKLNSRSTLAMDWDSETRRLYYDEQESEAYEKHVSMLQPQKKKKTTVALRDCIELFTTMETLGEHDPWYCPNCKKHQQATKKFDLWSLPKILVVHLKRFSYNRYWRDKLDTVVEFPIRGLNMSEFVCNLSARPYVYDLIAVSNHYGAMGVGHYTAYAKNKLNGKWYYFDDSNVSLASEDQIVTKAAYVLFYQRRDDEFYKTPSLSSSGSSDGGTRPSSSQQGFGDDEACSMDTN
Procedure, shortened: as §1

Measured: log2 ratio of Biotin-Ahx-Ub-VS probe labelling

Sequence of USP34 (Q70CQ2 whole entry, the tested form may be a part): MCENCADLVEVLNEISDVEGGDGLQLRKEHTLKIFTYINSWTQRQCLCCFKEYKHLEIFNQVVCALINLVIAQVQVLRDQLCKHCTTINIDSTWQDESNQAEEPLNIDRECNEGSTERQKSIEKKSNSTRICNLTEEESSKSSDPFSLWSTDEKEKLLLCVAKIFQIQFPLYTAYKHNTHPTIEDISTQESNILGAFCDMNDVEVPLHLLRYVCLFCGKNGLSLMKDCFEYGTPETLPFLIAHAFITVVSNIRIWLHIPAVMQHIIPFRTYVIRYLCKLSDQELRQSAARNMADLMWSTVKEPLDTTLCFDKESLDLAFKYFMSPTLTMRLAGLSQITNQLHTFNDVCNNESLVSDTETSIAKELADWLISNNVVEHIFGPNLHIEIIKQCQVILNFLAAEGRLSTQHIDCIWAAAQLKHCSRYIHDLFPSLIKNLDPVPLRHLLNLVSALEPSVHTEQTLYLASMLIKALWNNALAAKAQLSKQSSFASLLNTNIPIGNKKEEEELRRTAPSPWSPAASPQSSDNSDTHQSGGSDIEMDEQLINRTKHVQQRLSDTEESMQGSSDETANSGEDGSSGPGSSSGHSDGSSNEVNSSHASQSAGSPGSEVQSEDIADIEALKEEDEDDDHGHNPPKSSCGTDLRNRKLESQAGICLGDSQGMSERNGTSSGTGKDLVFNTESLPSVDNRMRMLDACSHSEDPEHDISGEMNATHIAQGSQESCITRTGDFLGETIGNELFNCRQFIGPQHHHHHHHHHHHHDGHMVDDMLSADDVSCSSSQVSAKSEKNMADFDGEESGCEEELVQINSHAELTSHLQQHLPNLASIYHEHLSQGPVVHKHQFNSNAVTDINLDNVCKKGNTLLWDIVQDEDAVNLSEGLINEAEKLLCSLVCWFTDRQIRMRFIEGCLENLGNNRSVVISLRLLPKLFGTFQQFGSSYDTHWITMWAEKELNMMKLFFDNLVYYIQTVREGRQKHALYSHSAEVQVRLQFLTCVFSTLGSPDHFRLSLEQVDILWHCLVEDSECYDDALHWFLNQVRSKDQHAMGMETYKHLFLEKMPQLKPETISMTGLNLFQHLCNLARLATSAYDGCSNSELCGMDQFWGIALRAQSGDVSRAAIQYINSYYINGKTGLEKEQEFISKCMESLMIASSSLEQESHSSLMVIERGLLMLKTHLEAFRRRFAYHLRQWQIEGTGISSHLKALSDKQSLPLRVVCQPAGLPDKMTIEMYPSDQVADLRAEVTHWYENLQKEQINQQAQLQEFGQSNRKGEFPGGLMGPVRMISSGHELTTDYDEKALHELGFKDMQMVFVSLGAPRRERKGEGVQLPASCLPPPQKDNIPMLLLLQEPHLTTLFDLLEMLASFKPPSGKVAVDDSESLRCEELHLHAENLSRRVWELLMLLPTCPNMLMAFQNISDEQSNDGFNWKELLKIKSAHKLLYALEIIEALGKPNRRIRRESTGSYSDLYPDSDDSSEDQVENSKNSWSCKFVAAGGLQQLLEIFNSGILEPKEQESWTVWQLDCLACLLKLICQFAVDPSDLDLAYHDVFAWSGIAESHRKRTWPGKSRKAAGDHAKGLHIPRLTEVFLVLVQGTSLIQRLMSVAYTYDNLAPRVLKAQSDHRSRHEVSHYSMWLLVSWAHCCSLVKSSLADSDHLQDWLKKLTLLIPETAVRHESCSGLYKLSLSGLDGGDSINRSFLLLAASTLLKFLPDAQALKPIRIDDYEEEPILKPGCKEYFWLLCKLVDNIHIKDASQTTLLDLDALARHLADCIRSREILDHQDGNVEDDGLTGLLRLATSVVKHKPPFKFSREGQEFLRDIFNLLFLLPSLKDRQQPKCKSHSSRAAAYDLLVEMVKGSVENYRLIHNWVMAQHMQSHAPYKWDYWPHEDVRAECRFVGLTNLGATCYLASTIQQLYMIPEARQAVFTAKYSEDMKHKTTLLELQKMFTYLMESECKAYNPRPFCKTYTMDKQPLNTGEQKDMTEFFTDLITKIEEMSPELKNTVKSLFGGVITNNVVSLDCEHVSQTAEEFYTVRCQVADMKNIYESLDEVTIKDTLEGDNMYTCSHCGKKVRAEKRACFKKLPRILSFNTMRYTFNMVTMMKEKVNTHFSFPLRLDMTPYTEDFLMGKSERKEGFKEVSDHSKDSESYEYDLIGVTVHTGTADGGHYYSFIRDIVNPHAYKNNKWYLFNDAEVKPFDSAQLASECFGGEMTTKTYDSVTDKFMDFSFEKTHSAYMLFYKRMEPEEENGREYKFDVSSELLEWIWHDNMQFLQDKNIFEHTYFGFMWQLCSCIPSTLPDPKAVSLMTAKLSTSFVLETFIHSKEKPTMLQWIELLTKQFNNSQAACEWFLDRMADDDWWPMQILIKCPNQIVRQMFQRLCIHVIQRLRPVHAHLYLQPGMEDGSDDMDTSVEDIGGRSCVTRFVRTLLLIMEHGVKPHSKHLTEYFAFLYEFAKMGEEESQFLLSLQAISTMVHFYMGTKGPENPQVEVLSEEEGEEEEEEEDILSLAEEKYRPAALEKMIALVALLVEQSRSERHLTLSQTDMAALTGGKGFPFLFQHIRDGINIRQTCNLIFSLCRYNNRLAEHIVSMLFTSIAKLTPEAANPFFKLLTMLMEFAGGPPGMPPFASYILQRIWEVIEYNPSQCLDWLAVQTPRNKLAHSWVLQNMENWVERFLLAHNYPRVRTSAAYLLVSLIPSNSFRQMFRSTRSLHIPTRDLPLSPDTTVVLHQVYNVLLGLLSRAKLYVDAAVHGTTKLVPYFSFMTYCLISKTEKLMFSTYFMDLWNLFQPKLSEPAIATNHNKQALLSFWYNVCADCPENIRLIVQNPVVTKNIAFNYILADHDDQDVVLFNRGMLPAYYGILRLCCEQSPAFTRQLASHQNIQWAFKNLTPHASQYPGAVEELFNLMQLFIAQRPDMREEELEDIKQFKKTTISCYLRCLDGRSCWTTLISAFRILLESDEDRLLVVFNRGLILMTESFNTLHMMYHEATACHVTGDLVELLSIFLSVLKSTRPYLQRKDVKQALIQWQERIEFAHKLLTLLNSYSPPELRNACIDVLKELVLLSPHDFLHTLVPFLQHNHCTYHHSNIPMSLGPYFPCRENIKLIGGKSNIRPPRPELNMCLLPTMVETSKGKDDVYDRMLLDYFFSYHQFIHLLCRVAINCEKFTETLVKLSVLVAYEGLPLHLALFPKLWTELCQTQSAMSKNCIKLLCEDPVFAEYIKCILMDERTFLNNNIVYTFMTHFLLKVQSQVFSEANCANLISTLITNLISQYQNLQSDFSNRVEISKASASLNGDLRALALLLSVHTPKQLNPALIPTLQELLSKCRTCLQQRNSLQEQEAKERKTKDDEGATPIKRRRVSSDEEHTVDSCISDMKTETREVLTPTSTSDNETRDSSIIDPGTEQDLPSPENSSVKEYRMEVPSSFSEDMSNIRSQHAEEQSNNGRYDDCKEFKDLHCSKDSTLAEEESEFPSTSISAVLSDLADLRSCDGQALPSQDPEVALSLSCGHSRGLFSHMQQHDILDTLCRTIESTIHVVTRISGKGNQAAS

CC(NC(=O)CCl)c1csc(-c2ccccc2)n1.Cl (stereo not given)
inactive: USP34 -0.477 | USP36 -0.276 | USP38 -0.266 | USP39 0.0283 | USP4 -0.166
